Data as given in PubChem BioAssay (Tox21).
Inconclusive results are not listed. Activity calls are given as the source filed them. Unless noted, calls follow the shape of the full dose curve.

Legend:
[1] = Nuclear factor erythroid 2-related factor 2/antioxidant responsive element (Nrf2/ARE) small molecule agonists: qHTS cell viability counter screen in human keratinocytes (AID 1919968; active = well fitted cell-killing curve with a large enough effect in the repeat runs; also: nearly all actives have a fitted effect of over 55% in size)
Procedure, shortened: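 Measured as CellTiter-Fluor fluorescence, this readout tracks cytotoxicity in the same wells as the ARE-luciferase screen. HaCaT reporter cells (1,500/well) received compounds after a 5 h pre-incubation and were exposed for 23 h.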

[2] = Nuclear factor erythroid 2-related factor 2/antioxidant responsive element (Nrf2/ARE) small molecule agonists: luciferase reporter gene qHTS assay in human keratinocytes (AID 1919969); also: nearly all actives have a fitted effect of over 35% in size
[3] = molecular target: Gonadotropin-releasing hormone receptor (Homo sapiens) (UniProt P30968); test: Human gonadotropin-releasing hormone receptor (GnRHR) small molecule agonists, calcium flux assay in GnRHR-HEK293 cells (AID 1920063); also: nearly all actives have a fitted effect of over 35% in size
Procedure, shortened: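 Fluorescence kinetics (480 nm excitation, 540 nm emission; 3 min, 1 s steps) report calcium mobilisation in human GnRHR-HEK293 cells in agonist mode. Dye incubation: 1 h, 37 C.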

[4] = p53 small molecule agonists, cell-based qHTS assay with human liver microsomes (AID 1963577);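 also: p53 response element beta-lactamase reporter cells with liver microsomes plus NADPH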
Procedure, shortened: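 Steps: plate p53RE-bla cells, incubate 5 h at 37 C; add compound in DMSO; add microsomes (0.5 mg/mL final) and NADPH (0.5 mg/mL final); incubate 16 h at 37 C; add LiveBLAzer, 2 h RT; read fluorescence.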

[5] = p53 small molecule agonists, cell-based qHTS assay with rat liver microsomes (AID 1963578)
Procedure, shortened: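 Metabolic activation is supplied by rat liver microsomes with NADPH (each 0.5 mg/mL final). p53RE-bla cells incubate with compound 16 h at 37 C; reporter activity is measured by LiveBLAzer fluorescence.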

[6] = p53 small molecule agonists, cell-based qHTS assay with human liver microsomes: qHTS cell viability counter screen (AID 1963579); also: nearly all actives have a fitted effect of over 45% in size
Procedure, shortened: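 After the 460/530 nm beta-lactamase read, CellTiter-Glo was added to the same wells and luminescence measured after 30 min at room temperature, giving viability of p53RE-bla cells treated 16 h with compounds plus microsomes and NADPH.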

[7] = p53 small molecule agonists, cell-based qHTS assay with rat liver microsomes: qHTS cell viability counter screen (AID 1963580); also: nearly all actives have a fitted effect of over 45% in size
Procedure, shortened: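 Viability is assessed in parallel with the p53 reporter read: HCT-116 p53RE-bla cells receive compounds plus rat microsomes and NADPH (0.5 mg/mL final apiece), incubate 16 h at 37 C, and then CellTiter-Glo luminescence is recorded.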

[8] = p53 small molecule agonists, cell-based qHTS assay (AID 1963582; active = well fitted activation curve with a large enough effect in the signal ratio in the repeat runs, not every such curve was filed as active; the % refers to the signal ratio)
Procedure, shortened: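 Compounds are pin-transferred in DMSO onto p53RE-bla cells and incubated 16 h at 37 C. The B/G FRET beta-lactamase substrate is then applied for 2 h at RT and fluorescence recorded.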

[9] = molecular target: 5-hydroxytryptamine receptor 2A (Homo sapiens) (UniProt P28223); test: 5-hydroxytryptamine receptor 2A (HTR2A) small molecule antagonists, cell-based qHTS assay (AID 1963586); also: nearly all actives have a fitted effect of over 45% in size
Procedure, shortened: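 Antagonist-mode intracellular calcium assay: DOI (4 nM) added after 5 min compound pre-incubation at room temperature to dye-loaded HTR2A-CHO cells. Fluorescence followed for 3 min, sampled every second.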

[10] = molecular target: 5-hydroxytryptamine receptor 2A (Homo sapiens) (UniProt P28223); test: 5-hydroxytryptamine receptor 2A (HTR2A) small molecule agonists, cell-based qHTS assay (AID 1963587); also: nearly all actives have a fitted effect of over 30% in size
Procedure, shortened: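 CHO cells stably expressing human HTR2A, plated 18 h, loaded with calcium dye 1 h at 37 C. Agonist mode: compounds added and intracellular calcium fluorescence recorded kinetically for 2 min at 1 sec intervals.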

[11] = molecular target: Muscarinic acetylcholine receptor M1 (Homo sapiens) (UniProt P11229); test: Cholinergic receptor muscarinic 1 (CHRM1) small molecule antagonists, cell-based qHTS assay (AID 1963588); also: nearly all actives have a fitted effect of over 40% in size
Procedure, shortened: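 CHRM1-CHO calcium-flux assay, antagonist mode. Cells were seeded 18 h, dye-loaded 1 h at 37 C and given compound for 5 min at RT, then acetylcholine was added at 50nM. FDSS fluorescence was read 3 min; 15 concentrations, three runs.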

[12] = molecular target: Muscarinic acetylcholine receptor M1 (Homo sapiens) (UniProt P11229); test: Cholinergic receptor muscarinic 1 (CHRM1) small molecule agonists, cell-based qHTS assay (AID 1963589); also: nearly all actives have a fitted effect of over 35% in size
Procedure, shortened: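 Each compound was tested at 15 concentrations across three independent runs on dye-loaded CHO cells stably expressing human CHRM1, reading intracellular calcium fluorescence kinetically at 1 sec intervals.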

[13] = cAMP Responsive Elements (CRE) small molecule agonists, cell-based qHTS assay (AID 1963590)
Procedure, shortened: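 Cell line: CRE-bla HEK 293T; medium DMEM/10% dialyzed FBS/0.1 mM NEAA/1 mM pyruvate/25 mM HEPES; 3 h compound exposure; beta-lactamase FRET readout after 2 h substrate loading at RT.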

[14] = molecular target: Beta-2 adrenergic receptor (Homo sapiens) (UniProt P07550); test: Adrenergic beta2 receptor (ADRB2) small molecule antagonists, cell-based qHTS assay (AID 1963592); also: series mostly up to about 92 µM; nearly all actives have a fitted effect of over 50% in size
Procedure, shortened: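 Cells (CHO, stable ADRB2 overexpression) incubated 18-20hr at 37C; compounds added from DMSO; agonist mix (1nM isoproterenol, 100uM IBMX, 25uM Ro-20-1724) added; 0.5hr RT; d2-cAMP and anti-cAMP-cryptate added; 1hr RT; 665/615 nm read.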

[15] = molecular target: Beta-2 adrenergic receptor (Homo sapiens) (UniProt P07550); test: Adrenergic beta2 receptor (ADRB2) small molecule agonists, cell-based qHTS assay (AID 1963593);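 also: CHO cells stably overexpressing human ADRB2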
Procedure, shortened: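 CHO cells stably over-expressing ADRB2 were plated overnight at 37C, then dosed with compounds plus a stimulation mix containing 100uM IBMX and 25uM Ro-20-1724 for 0.5hr at room temperature. cAMP was measured by HTRF competition, 1hr.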

[16] = molecular target: D(2) dopamine receptor (Homo sapiens) (UniProt P14416); test: Dopamine D2 receptor (DRD2) small molecule agonists, cell-based qHTS assay (AID 1963594); also: nearly all actives have a fitted effect of over 35% in size
Procedure, shortened: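 HEK293 cells stably expressing human DRD2, pre-treated with PDE inhibitor Ro20-1724 (0.1 mM final) and compound 10 min at room temperature, then stimulated with NKH477 (200nM […]) for 30 min. cAMP read by HTRF (665/620 nm).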

[17] = p53 small molecule agonists, cell-based qHTS assay: qHTS cell viability counter screen (AID 1963581); also: nearly all actives have a fitted effect of over 45% in size
Procedure, shortened: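 In the same plates used for the p53 bla reporter, HCT-116 cells given compounds for 16 h at 37 C received CellTiter-Glo; luminescence was recorded 30 min later at room temperature.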

[18] = cAMP Responsive Elements (CRE) small molecule antagonists, cell-based qHTS assay (AID 1963591; active = well fitted inhibition curve with a large enough effect in the signal ratio in the repeat runs, not every such curve was filed as active; the % refers to the signal ratio)
Procedure, shortened: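 Inhibition of NKH477-driven (0.25 uM final) CRE-beta-lactamase signal in HEK293T cells, 3 h compound exposure at 37 °C, detected by FRET substrate fluorescence.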

[19] = molecular target: D(2) dopamine receptor (Homo sapiens) (UniProt P14416); test: Dopamine D2 receptor (DRD2) small molecule antagonists, cell-based qHTS assay (AID 1963595; active = well fitted inhibition curve with a large enough effect in the signal ratio in the repeat runs, with a control signal flat; the % refers to the signal ratio)
Procedure, shortened: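 Antagonism was scored as restored cAMP in HEK293-DRD2 cells. These cells were stimulated with 200 nM NKH477 and 12 nM quinpirole for 30 min at room temperature, in the presence of 0.1 mM Ro20-1724.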
% is scaled to controls: 0 for no effect and ±100 for the full control effect.

Muscarinic acetylcholine receptor M1 (Homo sapiens), sequence (P11229 whole entry, looked up): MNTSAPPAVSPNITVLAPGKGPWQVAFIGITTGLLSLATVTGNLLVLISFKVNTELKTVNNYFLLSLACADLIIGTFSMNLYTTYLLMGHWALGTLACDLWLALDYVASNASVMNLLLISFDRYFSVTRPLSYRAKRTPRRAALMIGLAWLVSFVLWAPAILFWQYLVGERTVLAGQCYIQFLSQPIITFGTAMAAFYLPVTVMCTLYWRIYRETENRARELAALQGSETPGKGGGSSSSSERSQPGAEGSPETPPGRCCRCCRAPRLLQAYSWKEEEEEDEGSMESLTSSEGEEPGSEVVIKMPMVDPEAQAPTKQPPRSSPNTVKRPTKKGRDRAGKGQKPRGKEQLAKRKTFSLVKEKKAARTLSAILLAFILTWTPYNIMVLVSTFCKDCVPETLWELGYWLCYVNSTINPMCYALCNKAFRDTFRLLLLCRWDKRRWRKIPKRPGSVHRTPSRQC
D(2) dopamine receptor (Homo sapiens), sequence (P14416 whole entry, looked up): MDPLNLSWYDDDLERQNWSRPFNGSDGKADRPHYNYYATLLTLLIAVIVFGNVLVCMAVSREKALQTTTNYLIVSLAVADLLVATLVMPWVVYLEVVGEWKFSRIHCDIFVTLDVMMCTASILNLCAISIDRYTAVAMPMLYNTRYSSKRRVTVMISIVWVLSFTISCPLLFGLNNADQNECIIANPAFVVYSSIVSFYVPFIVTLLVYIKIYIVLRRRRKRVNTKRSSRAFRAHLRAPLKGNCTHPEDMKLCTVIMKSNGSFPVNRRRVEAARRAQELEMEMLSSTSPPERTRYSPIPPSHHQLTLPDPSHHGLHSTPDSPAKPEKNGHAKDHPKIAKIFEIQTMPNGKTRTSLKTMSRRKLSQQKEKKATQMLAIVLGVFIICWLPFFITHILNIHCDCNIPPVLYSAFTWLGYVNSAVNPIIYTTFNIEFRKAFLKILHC
Gonadotropin-releasing hormone receptor (Homo sapiens), sequence (P30968 whole entry, looked up): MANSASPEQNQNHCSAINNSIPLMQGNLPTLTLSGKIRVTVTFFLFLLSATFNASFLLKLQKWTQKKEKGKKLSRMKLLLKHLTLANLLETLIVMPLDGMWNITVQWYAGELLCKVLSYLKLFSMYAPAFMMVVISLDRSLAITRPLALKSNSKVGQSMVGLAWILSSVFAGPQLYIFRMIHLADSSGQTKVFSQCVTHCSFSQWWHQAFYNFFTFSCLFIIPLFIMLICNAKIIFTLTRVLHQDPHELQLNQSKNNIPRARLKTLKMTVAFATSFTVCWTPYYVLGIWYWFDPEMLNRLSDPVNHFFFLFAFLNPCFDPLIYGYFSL
5-hydroxytryptamine receptor 2A (Homo sapiens), sequence (P28223 whole entry, looked up): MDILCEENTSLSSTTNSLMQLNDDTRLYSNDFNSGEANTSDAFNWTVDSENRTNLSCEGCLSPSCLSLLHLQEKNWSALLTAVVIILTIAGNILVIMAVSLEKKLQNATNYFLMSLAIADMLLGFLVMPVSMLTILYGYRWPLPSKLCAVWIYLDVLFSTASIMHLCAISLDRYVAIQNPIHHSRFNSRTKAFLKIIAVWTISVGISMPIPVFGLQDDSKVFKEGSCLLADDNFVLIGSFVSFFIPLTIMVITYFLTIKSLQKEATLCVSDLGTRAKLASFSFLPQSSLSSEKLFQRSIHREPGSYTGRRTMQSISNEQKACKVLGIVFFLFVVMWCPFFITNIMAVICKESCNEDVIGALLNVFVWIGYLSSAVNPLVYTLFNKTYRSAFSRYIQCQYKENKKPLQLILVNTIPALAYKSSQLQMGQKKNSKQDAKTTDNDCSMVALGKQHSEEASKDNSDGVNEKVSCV
Beta-2 adrenergic receptor (Homo sapiens), sequence (P07550 whole entry, looked up): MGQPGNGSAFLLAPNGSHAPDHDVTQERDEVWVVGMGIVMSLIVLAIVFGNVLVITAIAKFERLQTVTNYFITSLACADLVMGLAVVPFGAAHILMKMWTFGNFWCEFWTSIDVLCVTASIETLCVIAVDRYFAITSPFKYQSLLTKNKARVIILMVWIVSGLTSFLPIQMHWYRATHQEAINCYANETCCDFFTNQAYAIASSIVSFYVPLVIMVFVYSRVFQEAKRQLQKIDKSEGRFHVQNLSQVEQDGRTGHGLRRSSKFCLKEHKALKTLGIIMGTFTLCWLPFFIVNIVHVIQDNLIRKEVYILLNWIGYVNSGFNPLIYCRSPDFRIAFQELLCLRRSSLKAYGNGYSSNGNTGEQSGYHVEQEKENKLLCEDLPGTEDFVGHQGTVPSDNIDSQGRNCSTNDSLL

C[N+]1([O-])CCOCC1
inactive: Potency [1] | Potency [2] | Potency [3] | Potency [4] | Potency [5] | Potency [6] | Potency [7] | Potency [8] | Potency [9] | Potency [10] | Potency [11] | Potency [12] | Potency [13] | Potency [14] | Potency [15] | Potency [16]

NCCCN1CCN(CCCN)CC1
inactive: Potency [1] | Potency [2] | Potency [3] | Potency [4] | Potency [5] | Potency [6] | Potency [7] | Potency [17] | Potency [8] | Potency [9] | Potency [11] | Potency [12] | Potency [13] | Potency [18] | Potency [14] | Potency [16]

CC(C)(CCl)c1ccccc1
inactive: Potency [1] | Potency [2] | Potency [3] | Potency [4] | Potency [5] | Potency [6] | Potency [7] | Potency [17] | Potency [8] | Potency [9] | Potency [10] | Potency [11] | Potency [12] | Potency [13] | Potency [18] | Potency [14] | Potency [16] | Potency [19]

COc1cc(/C=C/C(N)=O)cc(OC)c1OC
inactive: Potency [1] | Potency [2] | Potency [3] | Potency [4] | Potency [5] | Potency [7] | Potency [17] | Potency [8] | Potency [9] | Potency [10] | Potency [11] | Potency [12] | Potency [13] | Potency [18] | Potency [14] | Potency [16] | Potency [19]

OC/C=C/CO
inactive: Potency [1] | Potency [2] | Potency [3] | Potency [4] | Potency [5] | Potency [6] | Potency [17] | Potency [8] | Potency [9] | Potency [10] | Potency [12] | Potency [13] | Potency [14] | Potency [15] | Potency [16] | Potency [19]

COC(=O)c1ccc(C)cc1C1=NC(C)(C(C)C)C(=O)N1 (stereo not given)
inactive: Potency [1] | Potency [2] | Potency [3] | Potency [4] | Potency [5] | Potency [6] | Potency [7] | Potency [17] | Potency [8] | Potency [9] | Potency [10] | Potency [11] | Potency [12] | Potency [13] | Potency [14] | Potency [16] | Potency [19]

c1coc(CNc2ncnc3nc[nH]c23)c1
inactive: Potency [1] | Potency [2] | Potency [3] | Potency [4] | Potency [5] | Potency [6] | Potency [7] | Potency [17] | Potency [8] | Potency [9] | Potency [10] | Potency [11] | Potency [12] | Potency [13] | Potency [18] | Potency [14] | Potency [16] | Potency [19]

CCOC(=O)C(C)C(C)=O (stereo not given)
inactive: Potency [1] | Potency [2] | Potency [3] | Potency [4] | Potency [5] | Potency [6] | Potency [7] | Potency [17] | Potency [8] | Potency [9] | Potency [10] | Potency [11] | Potency [12] | Potency [13] | Potency [18] | Potency [15] | Potency [16] | Potency [19]

NC[C@H]1O[C@H](O[C@H]2[C@H](O)[C@@H](O[C@H]3O[C@H](CO)[C@@H](O)[C@H](N)[C@H]3O)[C@H](N)C[C@@H]2N)[C@H](N)[C@@H](O)[C@@H]1O
inactive: activity change, negative = cytotoxicity [1] -0.0182% [at 19 µM] | activity, positive = activation [2] 2.7% [at 19 µM] | activity change [3] 5.96% [at 11.8 µM, active compounds read high] | activation [4] -1.52% [at 13.5 µM] | activation [5] -0.665% [at 13.6 µM] | activity change, negative = cytotoxicity [6] -3.3% [at 13.5 µM] | activity change, negative = cytotoxicity [7] 3.53% [at 13.5 µM] | activity change, negative = cytotoxicity [17] -25.6% [at 13.5 µM] | activation [8] 0.52% [at 13.5 µM] | activity, negative = inhibition [9] 6.4% [at 12.7 µM] | activation [10] -0.88% [at 15.9 µM] | activity, negative = inhibition [11] 7.06% [at 12.6 µM] | activation [13] 0.862% [at 19 µM] | activity change, negative = inhibition [18] 0.145% [at 18.9 µM] | activity change, negative = inhibition [14] 5.76% [at 19 µM] | activation [15] 1.3% [at 19 µM] | activation [16] -0.355% [at 19 µM] | activity change, negative = inhibition [19] 13% [at 18.9 µM]

O=CC1CC=CCC1 (stereo not given)
inactive: Potency [1] | Potency [2] | Potency [3] | Potency [4] | Potency [5] | Potency [6] | Potency [8] | Potency [9] | Potency [10] | Potency [11] | Potency [13] | Potency [18] | Potency [14] | Potency [16] | Potency [19]

CC(O)C(CO)C(C)O (stereo not given)
inactive: Potency [1] | Potency [2] | Potency [3] | Potency [4] | Potency [5] | Potency [6] | Potency [7] | Potency [17] | Potency [8] | Potency [10] | Potency [11] | Potency [12] | Potency [13] | Potency [18] | Potency [14] | Potency [15] | Potency [16] | Potency [19]

c1ccc2cnccc2c1
inactive: Potency [1] | Potency [2] | Potency [3] | Potency [4] | Potency [5] | Potency [6] | Potency [7] | Potency [17] | Potency [8] | Potency [9] | Potency [10] | Potency [11] | Potency [12] | Potency [13] | Potency [18] | Potency [14] | Potency [16] | Potency [19]

CC(=O)OCCc1ccccc1
inactive: Potency [1] | Potency [2] | Potency [3] | Potency [4] | Potency [5] | Potency [6] | Potency [7] | Potency [17] | Potency [8] | Potency [9] | Potency [10] | Potency [11] | Potency [12] | Potency [14] | Potency [15] | Potency [16] | Potency [19]

CC(=O)CCC(C)C
inactive: Potency [1] | Potency [2] | Potency [3] | Potency [4] | Potency [5] | Potency [6] | Potency [7] | Potency [17] | Potency [8] | Potency [9] | Potency [10] | Potency [11] | Potency [12] | Potency [13] | Potency [18] | Potency [14] | Potency [16] | Potency [19]
